Assay results from PubChem BioAssay AID651657 (Broad Institute, 2012).
Measured potencies and affinities stand elsewhere. Calls of active or inactive are those of the source.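 Rule for the calls: active = signal falls, with fitted half-maximal concentration at most twice the top valid dose tested; inconclusive = flat curve with partial signal loss, or poor curve fit; inactive = the rest, including signal rising instead.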

These compounds were tested against DNA repair and recombination protein RAD54-like (Homo sapiens) (UniProt Q92698) (assay: inhibitors of human RAD54 branch migration, confirmation, biochemical, fluorescence, cherry-picked samples, dose series (AID 651657)). Settings: FAM/BHQ fluorescence, 60 min; series mostly up to 50 µM.
DNA repair and recombination protein RAD54-like (Homo sapiens), sequence (Q92698 whole entry, looked up): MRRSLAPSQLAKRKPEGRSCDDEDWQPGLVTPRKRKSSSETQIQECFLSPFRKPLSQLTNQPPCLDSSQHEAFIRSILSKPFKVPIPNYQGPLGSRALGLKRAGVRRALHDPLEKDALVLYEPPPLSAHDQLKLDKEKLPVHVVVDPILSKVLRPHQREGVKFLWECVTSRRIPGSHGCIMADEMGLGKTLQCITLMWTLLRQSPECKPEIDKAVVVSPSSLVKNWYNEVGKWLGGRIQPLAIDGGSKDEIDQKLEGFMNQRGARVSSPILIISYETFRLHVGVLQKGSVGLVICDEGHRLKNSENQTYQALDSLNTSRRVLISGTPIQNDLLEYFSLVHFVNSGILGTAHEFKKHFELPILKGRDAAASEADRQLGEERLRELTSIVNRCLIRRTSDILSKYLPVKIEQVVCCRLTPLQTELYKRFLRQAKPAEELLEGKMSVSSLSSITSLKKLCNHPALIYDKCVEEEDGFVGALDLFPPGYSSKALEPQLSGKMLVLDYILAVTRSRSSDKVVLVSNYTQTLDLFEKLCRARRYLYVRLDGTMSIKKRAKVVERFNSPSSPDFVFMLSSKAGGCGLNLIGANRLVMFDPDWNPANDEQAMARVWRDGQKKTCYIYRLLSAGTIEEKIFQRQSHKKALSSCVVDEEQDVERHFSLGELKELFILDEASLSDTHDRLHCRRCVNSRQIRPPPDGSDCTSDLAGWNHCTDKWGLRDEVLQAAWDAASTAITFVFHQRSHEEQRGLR
With `Nc1ccc(CCN2CCCC2)cc1` the outcome was “inactive”.
In the case of `CCN1CCN(c2ccc(N)c(C)c2)CC1`, the outcome is reported as “inactive”.
For `Nc1ccnn1C1CCNCC1`, the outcome was “inactive”.
